Experimental findings from PubChem BioAssay (NCATS) are described below.

Assay [1] deals with Lysosomal acid glucosylceramidase (Homo sapiens) (UniProt P04062). Put plainly: Glucocerebrosidase-p2 (AID 348; in the data active = potency below about 10 µM; note: potency is the fitted concentration of half-maximal effect). Conditions: purified GBA, blue fluorogenic substrate, 40 min. The essentials: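 Compounds titrated from 0.6 nM upwards against 0.2 nM enzyme in pH 5.9 citric acid/KH2PO4, taurocholate, tween-20; blue fluorogenic substrate 80 uM, 40 min room temperature, stopped and read Ex 365/Em 440 for AC50.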

A short description of assay [2]: AP1 Signaling Pathway (AID 357; active = well fitted curve in either direction with a large enough effect, not every such curve was filed as active;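 note: ME-180 reporter cells stimulated with EGF at its EC50 level; % is set by controls: 0 for no effect and ±100 for the full control effect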). As to conditions: ME-180 AP-1-bla reporter, EGF-induced, beta-lactamase ratio, 5 h; at 7.69 µM (top of the series) unless noted. A digest of the protocol: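 A ratiometric CCF4 readout (405 nm excitation; 460 and 530 nm emission) quantified AP-1-driven beta-lactamase in ME-180 cells after 5 h with compound and EC50 EGF; AC50 values were derived for activators and inhibitors.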

Assay [3] addresses Cytochrome P450 1A2 (Homo sapiens) (UniProt P05177). Put plainly: p450-cyp1a2 (AID 410; calls by dose curve; note: potency is the fitted concentration of half-maximal effect). As to conditions: recombinant CYP1A2, luciferin-ME demethylation, luminescence; series mostly up to 57 µM. The essentials: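 Inhibition was calculated relative to 57 uM furafylline (full inhibition). The reaction used human CYP1A2 at 20nM with Luciferin-ME at its Km, 100uM, driven by an NADPH-regenerating system for 60 min at room temperature.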

Assay [4] is described as follows: NFAT Signaling Pathway (AID 444; active = well fitted curve in either direction with a large enough effect, not every such curve was filed as active;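 note: carbachol stimulus at about its EC50 of 1 µM final; % is set by controls: 0 for no effect and ±100 for the full control effect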). As to conditions: Jurkat NFAT-bla M1, carbachol, beta-lactamase ratio, 5 h; at 7.69 µM (top of the series) unless noted. A digest of the protocol: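 Read-out: CCF4 FRET ratio (460 nm/530 nm) after 1 h RT dye loading, used for %activity and AC50 from titration series. Cells: Jurkat NFAT-β-lactamase/M1 line, treated with compound plus 1 uM carbachol for 5 h, 37 °C.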

Assay [5] is described as follows: Stat Signaling Pathway (AID 446; active = well fitted curve in either direction with a large enough effect, not every such curve was filed as active;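 note: ME-180 cervical cancer cells given 40 pM IL-6 alongside compound; SIE-controlled beta-lactamase reporter measured as 460/530 nm FRET emission ratio; % is set by controls: 0 for no effect and ±100 for the full control effect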). Conditions: ME-180 SIE beta-lactamase reporter, IL-6 stimulated, 5 h; at 7.69 µM (top of the series) unless noted. The essentials: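 Screening format detects activators and inhibitors alike: ME-180 SIE-bla cells stimulated at 40 pM IL-6 for 5 hrs with compound, then dual-emission beta-lactamase read at 405 nm excitation.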
Assay [6] addresses Glucocorticoid receptor (Homo sapiens) (UniProt P04150). Put plainly: GR-GFP Redistribution (AID 450;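 active = compounds whose dose series gives a full or clear partial fitted curve of increased nuclear translocation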; note: potency is the fitted concentration of half-maximal effect). As to conditions: U2OS GR-GFP nuclear translocation, laser cytometry, 2 h.
Assay [7] shares this target. Put plainly: GR-EFC Redistribution (AID 451; calls by dose curve; note: potency is the fitted concentration of half-maximal effect). Conditions: CHO-K1 GR-EFC translocation, beta-gal luminescence, 2 h. A digest of the protocol:
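Translocation of GR-ED fusion to nuclear EA restores b-gal, read by luminescence after 1 h room-temperature detection. Engineered CHO-K1 biosensor cells, 1,000/well, exposed 2 h at 37 C to titrations up to 46 uM final.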

Assay [8] addresses Mitogen-activated protein kinase 10 (Mus musculus) (UniProt Q61831). Put plainly: JNK3 AlphaScreen Assay (AID 530; active = well fitted curve in either direction with a large enough effect, not every such curve was filed as active;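 note: kinase came from lysate of stimulated human HepG2 cells; signal reports phosphorylation of biotinylated GST-cJun 1-79 at Ser73 with 10 µM ATP; % is set by controls: 0 for no effect and ±100 for the full control effect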). As to conditions: JNK3 lysate, c-Jun phosphorylation; series mostly up to 57.1 µM. A digest of the protocol:
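Room-temperature AlphaScreen kinase assay; pre-activated HepG2 lysate as JNK3 source, biotin-GST-cJun(1-79) substrate, 10 uM ATP, compound 15 min preincubation.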
On the technique in general: Bead proximity is the source of the signal in Alpha formats.

In assay [9] the target is 3',5'-cyclic-AMP phosphodiesterase 4B (Homo sapiens) (UniProt Q07343). Kind of assay: qHTS Assay for Inhibitors of PDE-IV (AID 607; active = well fitted activation curve with a large enough effect in the main read-out, with a control signal flat, not every such curve was filed as active; note: % of control where 0% means no effect). As to conditions: HEK293 ACTOne CNG channel cells, membrane potential fluorescence; series mostly up to 22.9 µM. A digest of the protocol:
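The readout is membrane depolarisation from a cAMP-sensing CNG channel, detected with a potential dye at ex 535/em 590. Cells were HEK293-derived (endogenous PDE-IV) at 1000 cells/well, titrated up to 22.9 uM final.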
(In qHTS, concentration-response curves come from the screen itself.)

Assay [10] has as its target Cytochrome P450 3A4 (Homo sapiens) (UniProt P08684). Kind of assay: qHTS Assay for Activators of Cytochrome P450 3A4 (AID 885). Note: nearly all actives have a fitted effect of over 65% in size. As to conditions: recombinant CYP3A4, Luciferin-PPXE luminescence, 60 min; series mostly up to 57.1 µM. A digest of the protocol:
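Steps: enzyme/substrate mix dispensed; compound added, 10 min RT; NADPH regeneration solution added, 60 min RT; luciferin detection buffer stops reaction; 20 min later luminescence measured.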

In assay [11] the target is Dual specificity protein kinase CLK4 (Homo sapiens) (UniProt Q9HAZ1). Kind of assay: qHTS Assay for Inhibitors of CDC-like Kinase 4 (Kinase-Glo Assay) (AID 1770). Note: nearly all actives have a fitted effect of over 65% in size. Note: potency is the fitted concentration of half-maximal effect. Conditions: recombinant Clk4, Kinase-Glo ATP depletion luminescence; series mostly up to 66.7 µM. A digest of the protocol: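 Clk4 25 nM, RS peptide 100 uM, ATP 1 uM, pH 7.5 Tris, 10 mM MgCl2, 2.5 mM DTT; 4.5 h RT; ATP depletion read by Kinase-Glo luminescence.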

For assay [12] the target is unchanged. Put plainly: qHTS Assay for Inhibitors of CDC-like Kinase 4 (ADP-FP Assay) (AID 1795).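 Note: recombinant human CLK4 phosphorylating RS repeat peptide at 1 µM ATP; % is set by controls: 0 for no effect and ±100 for the full control effect; nearly all actives have a fitted effect of over 60% in size.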 Conditions: Transcreener ADP fluorescence polarization; series mostly up to 50 µM. The essentials:
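Kinase activity was followed as ADP output, converted from fluorescence polarization with a calibration curve. Reactions ran one hour at low ATP (1 uM) with RS peptide substrate.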

Assay [13] concerns the target Ubiquitin carboxyl-terminal hydrolase 1 (Homo sapiens) (UniProt O94782). Put plainly: Inhibitors of USP1/UAF1: Pilot qHTS (AID 504865).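 Note: rhodamine fluorescence freed from ubiquitin-rhodamine substrate followed over time; top concentration of the series differs between compounds; % is set by controls: 0 for no effect and ±100 for the full control effect; nearly all actives have a fitted effect of over 35% in size.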 As to conditions: purified USP1/UAF1, Ub-rhodamine cleavage fluorescence; series mostly up to 54.9 µM. The essentials:
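Enzyme-free wells gave the negative control, while test wells held 1nM USP1/UAF1 preincubated with compound for 15 min at room temperature. Ub-Rho at 150nM final started the reaction, and fluorescence at 480/540 nm was recorded kinetically.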

A short description of assay [14]: Primary qHTS for small molecule stabilizers of the endoplasmic reticulum resident proteome: Secreted ER Calcium Modulated Protein (SERCaMP) assay (AID 1508630). Note: % is set by controls: 0 for no effect and ±100 for the full control effect. Conditions: SH-SY5Y GLuc-SERCaMP (Gaussia luciferase released on ER calcium loss) secretion, thapsigargin, luminescence; series mostly up to 38.4 µM. A digest of the protocol: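 GLuc-SERCaMP-expressing SH-SY5Y cells, pretreated 16 h with compound, are challenged with thapsigargin to empty ER calcium stores; after 4 h, coelenterazine is added directly to the medium and luminescence is imaged.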

The target of assay [15] is Cytochrome P450 3A4 (Homo sapiens) (UniProt P08684). Put plainly: qHTS Assay for Inhibitors and Substrates of Cytochrome P450 3A4 (AID 884). Note: potency is the fitted concentration of half-maximal effect; nearly all actives have a fitted effect of over 50% in size. As to conditions: recombinant CYP3A4, Luciferin-PPXE luminescence; series mostly up to 57.1 µM. A digest of the protocol: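 20 nM human CYP3A4 with 25 uM Luciferin-PPXE (at KM) in 200 mM KPO4, preincubated 10 min with compound; NADPH regeneration started a 60 min RT reaction. Luciferin detected by luminescence, normalized to 57 uM ketoconazole as full inhibition.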

Assay [16] deals with Cytochrome P450 2C19 (Homo sapiens) (UniProt P33261). Kind of assay: qHTS Assay for Inhibitors and Substrates of Cytochrome P450 2C19 (AID 899). Note: potency is the fitted concentration of half-maximal effect; nearly all actives have a fitted effect of over 60% in size. Conditions: recombinant CYP2C19, luciferin-H EGE luminescence; series mostly up to 57.1 µM. The essentials: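 Reactions contain 5nM enzyme, 10uM Luciferin-H EGE (KM) and 50mM KPO4; compound preincubates 10 min at 37C, NADPH regeneration starts turnover for 60 min. Luminescence after detection reagent gives activity.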

Assay [17] deals with Dual specificity protein kinase CLK4 (Homo sapiens) (UniProt Q9HAZ1). Put plainly: qHTS Assay for Inhibitors of CDC-like Kinase 4 (ADP-Glo Assay) (AID 1771). Note: nearly all actives have a fitted effect of over 70% in size. Note: potency is the fitted concentration of half-maximal effect. Conditions: recombinant CLK4, ADP-Glo luminescence; series mostly up to 80 µM. The essentials:
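Kinase reaction: Clk4 at 25 nM, RS repeat peptide substrate at 100 uM, ATP at 1 uM, 1 hr, room temperature. Product ADP detected as luciferase signal via ADP-Glo.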

Unmarked numbers belong to inactive results. Inconclusive results are not listed. Active and inactive are the calls of the source. Unless noted, calls come from the whole dose curve; as a rule, active = well fitted curve in the direction sought with a large enough effect; inconclusive = small, poorly fitted or top-dose-only effect, or another doubt; inactive = no such curve, though single readings can be large; an effect the other way counts as inactive or inconclusive. A value given as a limit tells only on which side of the number the result lay.

Chain of Ubiquitin carboxyl-terminal hydrolase 1 (Homo sapiens) (O94782 whole entry, looked up): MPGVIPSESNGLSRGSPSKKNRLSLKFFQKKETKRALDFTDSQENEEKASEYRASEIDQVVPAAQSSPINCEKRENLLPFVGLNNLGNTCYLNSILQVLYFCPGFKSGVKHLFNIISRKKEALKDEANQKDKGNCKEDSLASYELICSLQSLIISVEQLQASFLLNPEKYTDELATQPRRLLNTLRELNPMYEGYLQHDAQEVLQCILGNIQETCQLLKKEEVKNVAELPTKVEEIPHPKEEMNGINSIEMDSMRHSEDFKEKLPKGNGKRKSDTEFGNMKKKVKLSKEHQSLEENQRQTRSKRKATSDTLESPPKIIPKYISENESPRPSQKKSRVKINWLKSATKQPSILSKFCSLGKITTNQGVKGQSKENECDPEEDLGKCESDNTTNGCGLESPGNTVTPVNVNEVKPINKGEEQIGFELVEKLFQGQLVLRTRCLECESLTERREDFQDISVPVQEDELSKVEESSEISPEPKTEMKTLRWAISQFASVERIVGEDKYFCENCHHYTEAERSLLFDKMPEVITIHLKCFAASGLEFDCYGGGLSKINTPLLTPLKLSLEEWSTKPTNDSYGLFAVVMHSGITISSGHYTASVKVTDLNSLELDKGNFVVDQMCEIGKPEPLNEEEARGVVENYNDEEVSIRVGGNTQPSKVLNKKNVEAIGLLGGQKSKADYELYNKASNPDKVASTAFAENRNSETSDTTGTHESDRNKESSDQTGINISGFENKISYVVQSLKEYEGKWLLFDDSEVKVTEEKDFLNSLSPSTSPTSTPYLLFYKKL
Chain of Dual specificity protein kinase CLK4 (Homo sapiens) (Q9HAZ1 whole entry, looked up): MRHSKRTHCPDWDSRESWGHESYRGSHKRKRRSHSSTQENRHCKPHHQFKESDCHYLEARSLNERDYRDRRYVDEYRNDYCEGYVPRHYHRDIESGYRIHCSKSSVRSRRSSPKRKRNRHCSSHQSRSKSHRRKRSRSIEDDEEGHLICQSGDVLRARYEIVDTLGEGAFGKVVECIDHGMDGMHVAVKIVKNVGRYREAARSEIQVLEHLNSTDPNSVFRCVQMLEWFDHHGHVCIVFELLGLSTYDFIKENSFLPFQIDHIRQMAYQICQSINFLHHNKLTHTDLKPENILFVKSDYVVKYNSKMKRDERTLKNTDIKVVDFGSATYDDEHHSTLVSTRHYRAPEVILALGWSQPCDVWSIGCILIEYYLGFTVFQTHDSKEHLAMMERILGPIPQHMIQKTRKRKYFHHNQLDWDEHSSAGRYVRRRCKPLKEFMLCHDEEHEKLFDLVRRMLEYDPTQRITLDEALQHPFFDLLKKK
Chain of 3',5'-cyclic-AMP phosphodiesterase 4B (Homo sapiens) (Q07343 whole entry, looked up): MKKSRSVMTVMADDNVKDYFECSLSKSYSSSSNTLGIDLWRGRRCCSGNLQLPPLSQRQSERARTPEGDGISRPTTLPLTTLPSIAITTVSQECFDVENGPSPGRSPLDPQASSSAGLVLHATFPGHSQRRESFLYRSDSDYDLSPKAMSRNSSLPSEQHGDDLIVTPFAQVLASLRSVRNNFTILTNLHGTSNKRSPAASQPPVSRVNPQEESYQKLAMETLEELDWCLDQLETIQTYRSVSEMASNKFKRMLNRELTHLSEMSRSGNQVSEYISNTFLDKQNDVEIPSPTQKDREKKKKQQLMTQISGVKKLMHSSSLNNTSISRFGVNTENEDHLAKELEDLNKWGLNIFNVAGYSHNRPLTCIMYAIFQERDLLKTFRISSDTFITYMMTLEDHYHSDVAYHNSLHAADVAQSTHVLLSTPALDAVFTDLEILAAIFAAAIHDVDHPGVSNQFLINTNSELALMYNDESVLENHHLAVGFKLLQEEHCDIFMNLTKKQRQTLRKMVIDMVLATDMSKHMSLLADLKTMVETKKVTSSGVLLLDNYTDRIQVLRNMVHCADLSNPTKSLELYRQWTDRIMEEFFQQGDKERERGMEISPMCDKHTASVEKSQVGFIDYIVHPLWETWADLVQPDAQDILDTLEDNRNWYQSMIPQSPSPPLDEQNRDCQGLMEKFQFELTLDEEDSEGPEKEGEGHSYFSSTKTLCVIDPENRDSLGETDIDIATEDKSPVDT
Chain of Cytochrome P450 3A4 (Homo sapiens) (P08684 whole entry, looked up): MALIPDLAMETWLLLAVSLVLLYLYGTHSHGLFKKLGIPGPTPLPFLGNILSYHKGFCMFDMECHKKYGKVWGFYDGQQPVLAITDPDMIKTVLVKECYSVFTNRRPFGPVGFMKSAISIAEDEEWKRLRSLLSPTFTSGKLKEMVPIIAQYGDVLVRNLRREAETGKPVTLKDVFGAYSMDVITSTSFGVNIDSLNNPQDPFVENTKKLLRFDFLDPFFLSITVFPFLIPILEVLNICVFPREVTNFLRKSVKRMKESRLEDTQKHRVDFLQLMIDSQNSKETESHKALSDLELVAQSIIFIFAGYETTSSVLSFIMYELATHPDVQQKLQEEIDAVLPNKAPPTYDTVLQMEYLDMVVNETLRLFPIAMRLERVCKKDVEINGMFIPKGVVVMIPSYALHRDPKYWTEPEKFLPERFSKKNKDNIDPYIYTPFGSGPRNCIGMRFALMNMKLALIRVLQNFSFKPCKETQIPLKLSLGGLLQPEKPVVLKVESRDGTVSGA
Chain of Glucocorticoid receptor (Homo sapiens) (P04150 whole entry, looked up): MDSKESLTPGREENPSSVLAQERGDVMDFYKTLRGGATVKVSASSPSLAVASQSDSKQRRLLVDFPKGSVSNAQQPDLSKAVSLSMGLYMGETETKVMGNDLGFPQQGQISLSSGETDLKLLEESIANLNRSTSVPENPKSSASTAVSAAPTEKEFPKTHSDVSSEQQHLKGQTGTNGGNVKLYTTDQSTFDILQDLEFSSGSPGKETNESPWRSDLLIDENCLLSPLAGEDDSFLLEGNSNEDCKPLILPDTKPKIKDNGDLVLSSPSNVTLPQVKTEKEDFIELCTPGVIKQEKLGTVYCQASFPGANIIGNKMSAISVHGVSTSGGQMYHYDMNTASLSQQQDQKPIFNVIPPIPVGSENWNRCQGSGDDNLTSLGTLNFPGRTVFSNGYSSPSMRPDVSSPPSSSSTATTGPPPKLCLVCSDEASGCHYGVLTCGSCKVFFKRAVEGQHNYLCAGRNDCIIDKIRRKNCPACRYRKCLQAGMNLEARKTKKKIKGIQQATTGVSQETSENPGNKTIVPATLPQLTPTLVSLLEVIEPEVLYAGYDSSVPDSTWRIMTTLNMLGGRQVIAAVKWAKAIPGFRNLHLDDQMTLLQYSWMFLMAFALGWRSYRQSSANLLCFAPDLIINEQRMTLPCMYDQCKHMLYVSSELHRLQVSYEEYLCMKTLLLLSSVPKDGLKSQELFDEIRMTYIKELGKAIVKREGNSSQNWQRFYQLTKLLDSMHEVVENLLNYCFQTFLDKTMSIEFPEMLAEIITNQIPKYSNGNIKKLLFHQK
Chain of Cytochrome P450 1A2 (Homo sapiens) (P05177 whole entry, looked up): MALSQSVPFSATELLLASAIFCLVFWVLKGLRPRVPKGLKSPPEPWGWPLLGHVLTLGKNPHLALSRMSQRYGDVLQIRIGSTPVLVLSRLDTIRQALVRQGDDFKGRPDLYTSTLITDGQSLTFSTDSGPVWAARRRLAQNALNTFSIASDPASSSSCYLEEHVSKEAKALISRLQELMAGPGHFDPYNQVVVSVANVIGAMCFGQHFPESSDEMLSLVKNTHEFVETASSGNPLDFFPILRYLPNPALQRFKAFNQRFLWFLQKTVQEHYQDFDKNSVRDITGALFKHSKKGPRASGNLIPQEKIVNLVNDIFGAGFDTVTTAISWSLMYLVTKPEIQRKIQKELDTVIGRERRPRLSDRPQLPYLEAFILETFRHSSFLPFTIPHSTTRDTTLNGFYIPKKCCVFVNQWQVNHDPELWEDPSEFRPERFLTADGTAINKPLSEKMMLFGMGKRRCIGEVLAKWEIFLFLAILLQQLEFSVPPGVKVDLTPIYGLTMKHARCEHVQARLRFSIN
Chain of Lysosomal acid glucosylceramidase (Homo sapiens) (P04062 whole entry, looked up): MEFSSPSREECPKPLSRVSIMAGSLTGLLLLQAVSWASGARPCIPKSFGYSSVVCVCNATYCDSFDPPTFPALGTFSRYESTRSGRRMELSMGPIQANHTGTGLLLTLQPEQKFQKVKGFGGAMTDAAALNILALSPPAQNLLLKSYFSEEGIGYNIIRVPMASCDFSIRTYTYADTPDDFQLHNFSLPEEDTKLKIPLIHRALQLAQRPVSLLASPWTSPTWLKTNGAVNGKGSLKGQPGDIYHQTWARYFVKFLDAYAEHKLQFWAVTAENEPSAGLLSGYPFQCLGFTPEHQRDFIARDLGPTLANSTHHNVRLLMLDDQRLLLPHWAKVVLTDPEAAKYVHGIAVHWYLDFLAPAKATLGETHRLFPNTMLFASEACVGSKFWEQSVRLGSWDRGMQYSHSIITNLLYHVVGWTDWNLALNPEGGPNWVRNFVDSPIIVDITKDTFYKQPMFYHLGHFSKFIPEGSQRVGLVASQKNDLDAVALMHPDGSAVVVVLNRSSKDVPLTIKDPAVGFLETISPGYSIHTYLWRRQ
Chain of Cytochrome P450 2C19 (Homo sapiens) (P33261 whole entry, looked up): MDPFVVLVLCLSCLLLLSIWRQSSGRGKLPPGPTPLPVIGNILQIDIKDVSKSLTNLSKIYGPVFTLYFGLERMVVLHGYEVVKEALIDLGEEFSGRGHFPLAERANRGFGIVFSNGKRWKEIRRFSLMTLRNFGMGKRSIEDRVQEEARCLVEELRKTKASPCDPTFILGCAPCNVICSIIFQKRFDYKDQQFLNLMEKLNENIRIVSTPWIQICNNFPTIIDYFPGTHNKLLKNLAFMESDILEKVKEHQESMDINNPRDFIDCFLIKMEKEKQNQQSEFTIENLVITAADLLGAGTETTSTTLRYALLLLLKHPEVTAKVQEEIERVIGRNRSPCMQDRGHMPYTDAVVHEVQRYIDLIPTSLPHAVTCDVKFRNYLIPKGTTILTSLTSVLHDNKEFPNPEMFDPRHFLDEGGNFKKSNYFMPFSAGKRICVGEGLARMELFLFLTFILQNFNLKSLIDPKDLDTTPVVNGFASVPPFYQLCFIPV

As for `COc1ccccc1CNc1cc(-c2ccoc2)ncn1`, the Potency was greater than 11.4 µM in assay [1], 15.8 µM (active) in assay [3], greater than 46 µM in assay [6] and greater than 46 µM in [7]. In addition, the activity change, negative = inhibition is -15.7% in assay [2] and -9.53% in assay [4]. The activity, negative = inhibition in assay [5] was 6.29%. Besides, the Potency result in assay [8], in [9], in [10], in [11], in assay [12] and in [13] was “inactive” throughout. Moreover, in [14], the outcome was inactive.

For `COc1cccc(-c2nc(NCc3ccccc3OC)c3ccccc3n2)c1`, in [2], the activity change, negative = inhibition is 9.52%. In addition, the Potency was 0.631 µM (active) in assay [3]; greater than 46 µM in assay [6]; greater than 46 µM in assay [7]; 3.98 µM (active) in assay [15]; 7.94 µM (active) in assay [16]. In assay [5], the activity, negative = inhibition is -9.86%. In addition, the Potency result in assay [8], in assay [10], in assay [11], in [17] and in [13] was “inactive” in each case. In addition, the result in [14] was inactive.

With `O=c1cnc2cnc(Oc3cccc(Cl)c3)nc2n1CCc1ccccc1`, the Potency is greater than 11.4 µM in [1]; greater than 9.22 µM in assay [6]; greater than 46 µM in [7]; 2.24 µM (active) in [11]; 3.55 µM (active) in assay [17]. In assay [5], the activity, negative = inhibition is -20.1%. The Potency result in assay [8], in assay [9] and in assay [13] was “inactive” each time. Moreover, in [14], the result was inactive.

As for `CN(Cc1ccco1)c1ncncc1-c1cccc(NS(C)(=O)=O)c1`, the activity change, negative = inhibition is -8.59% in [2] and -4.49% in assay [4]. The Potency in [3] was 15.8 µM (active); in assay [6], greater than 46 µM; in assay [7], greater than 46 µM; in assay [15], 0.794 µM (active). Further, in assay [5], the activity, negative = inhibition was 8.28%. Besides, the Potency entry in assay [8], in assay [9], in [10], in assay [11], in assay [17] and in assay [13] was “inactive” throughout. The result in assay [14] was inactive.

For the molecule `COc1ccc2[nH]cc(CCNc3ccnc(-c4ccccc4Cl)n3)c2c1`, the activity change, negative = inhibition in assay [2] was -9.46%; in [4] it was 5.21%. The Potency is 0.398 µM (active) in [3]; greater than 46 µM in assay [6]; greater than 46 µM in assay [7]; 2 µM (active) in [15]; 22.4 µM (active) in [11]; 22.4 µM (active) in assay [17]. Further, in assay [5], the activity, negative = inhibition was -20.6%. Further, the Potency result in [9], in assay [10] and in [13] was “inactive” in each case. Besides, the outcome in assay [14] was inactive.

Consider `N#Cc1cccc(-c2nc(NCc3cccs3)c3ccccc3n2)c1`, for which the Potency in assay [1] was greater than 11.4 µM; in assay [3] it was 0.316 µM (active); in assay [6], greater than 46 µM; in assay [7] it was greater than 46 µM; in assay [15], 3.98 µM (active). Further, the activity change, negative = inhibition is -7.71% in assay [2] and -16.7% in assay [4]. In addition, the activity, negative = inhibition in assay [5] is -29.9%. The Potency result in assay [8], in [10], in assay [11] and in [12] was “inactive” each time. For the same molecule, the result in [14] was inactive.
